Bioassay records: PubChem BioAssay, National Center for Advancing Translational Sciences (NCATS)
Hits are enriched below; roughly 8.2% of the tested compounds scored in any of these assays.
MCF10A rereplic – induces DNA re-replication in MCF 10a normal breast cells; 2.9% of 350,000 active; MCF 10A DNA re-replication, Hoechst nuclear intensity, 48 h; AID 624296; Potency, µM (doses to about 46.1 µM), usual class: activators; also: nearly all actives have a fitted effect of over 50% in size
SW480 rerep – DNA re-replication induction in SW480 cells | AID 624297 | SW480 DNA re-replication, Hoechst DNA content imaging, 48 h | Potency, µM (highest dose often 46.1 µM), most hits filed as activators | 1.8% of 340,000 active; also: nearly all actives have a fitted effect of over 55% in size
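Cells (250 per well) received 23 nL compound or DMSO by pin tool and were kept 48 hr at 37 C, 5% CO2. Nuclei were then stained with Hoechst for 40 min and scanned for DNA content.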
ELG1 repair inh – blocks ELG1-dependent DNA repair in HEK293T cells; HEK293T ELG1-luciferase reporter, luminescence, 16 h; DNA damage induced by 5-fluorouridine; Potency, µM (series often up to 46.1 µM), most hits filed as inhibitors; 2.3% of 330,000 active; AID 504467; also: nearly all actives have a fitted effect of over 55% in size
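Step one: seed 2,000 cells per well. Step two: pin-transfer compound or DMSO alongside 5-fluorouridine. Step three: incubate 16 hr, 37 °C, 5% CO2. Step four: add ONE-Glo, wait 30 min, read luminescence.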
KB-3-1 cytotox – kills parental KB-3-1 adenocarcinoma cells. Potency, µM (top dose mostly 46.1 µM), usual class: cytotoxic. KB-3-1 viability, CellTiter-Glo ATP luminescence, 72 h. 1.4% of 400,000 active; also: nearly all actives have a fitted effect of over 60% in size
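Here the drug-naive KB-3-1 line serves as comparator for MDR sub-line selectivity; cells received compound titrations, 72 h at 37 °C, then CellTiter-Glo readout.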
KB-V1 MDR tox – kills drug-selected multidrug resistant KB-V1 cells | KB-V1 MDR cells viability, CellTiter-Glo, 72 h | AID 1347076 | Potency, µM (titrated, usually from 46.1 µM), actives largely listed as cytotoxic | 3.4% of 400,000 active; also: nearly all actives have a fitted effect of over 60% in size
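Compound-treated KB-V1 multidrug-resistant cells, 72 h, 37 degrees C; viability by CellTiter-Glo. Fitted qHTS curves give the values.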
Large screens that a line does not name were inactive. Calls follow the shape of the dose curve; as a rule, active = well fitted curve in the direction sought with a large enough effect; inconclusive = small, poorly fitted or top-dose-only effect, or another doubt; inactive = no such curve, though single readings can be large; an effect the other way counts as inactive or inconclusive.

COc1ccc(NC(=O)c2cc(CC(C)C)nc3ccccc23)cc1	ELG1 repair inh 23µM
CCSC1=NS(=O)(=O)c2ccccc21	KB-V1 MDR tox inconclusive (no result: MCF10A rereplic, SW480 rerep, ELG1 repair inh)
O=[N+]([O-])c1cccc(COc2ncnc3cc([N+](=O)[O-])ccc23)c1	ELG1 repair inh 10.3µM
Cc1sc(NC(=O)c2ccco2)nc1-c1ccc2c(c1)CC(C)N2C(=O)C1CC1 (centres undefined)	MCF10A rereplic 5.01µM, SW480 rerep 6.31µM, ELG1 repair inh 14.6µM, KB-3-1 cytotox inconclusive, KB-V1 MDR tox inconclusive
CC(C)C[C@H]1COc2cc(N3CCC[C@H]3CO)ccc2S(=O)(=O)N1	KB-V1 MDR tox inconclusive (no result: MCF10A rereplic, SW480 rerep, ELG1 repair inh)
CCc1cc(C(=O)OC)c(NC(=O)c2cc(Br)cs2)s1	KB-V1 MDR tox 16µM (no result: ELG1 repair inh)
c1ccc(-c2nnc(N3CCN(c4ccccn4)CC3)c3ccccc23)cc1	MCF10A rereplic inconclusive, ELG1 repair inh 13µM, KB-3-1 cytotox inconclusive, KB-V1 MDR tox inconclusive
Cc1ccc2c(c1)C(=O)C(=O)N2CC(=O)Nc1ccccc1NC(=O)c1ccccn1	MCF10A rereplic 13µM, SW480 rerep 18µM, KB-3-1 cytotox inconclusive
CCOC(=O)c1sc(Nc2ccc(Br)cc2)nc1C	MCF10A rereplic inconclusive, ELG1 repair inh inconclusive
O=C(N/N=C/c1c[nH]c2ccccc12)c1cccc([N+](=O)[O-])c1	none (no result: SW480 rerep)
Cc1ccc(CNC(=O)N2CCN(c3ccc(C)cc3)CC2)cc1	MCF10A rereplic inconclusive
Cc1ccc(Oc2nc(CN3CCOCC3)nc3sc4c(c23)CCC(C)C4)cc1C (centres undefined)	MCF10A rereplic inconclusive, ELG1 repair inh 13µM, KB-3-1 cytotox inconclusive, KB-V1 MDR tox 14.6µM
CNc1nc(SCc2ccccc2Cl)nc2c1CCCC2	MCF10A rereplic 18µM, ELG1 repair inh inconclusive, KB-V1 MDR tox inconclusive
Nc1nc2ccccc2n1/N=C/c1ccc(-c2ccccc2)o1	MCF10A rereplic inconclusive, SW480 rerep inconclusive, ELG1 repair inh inconclusive, KB-3-1 cytotox inconclusive, KB-V1 MDR tox 21µM
Cn1c(-c2cccc(F)c2)nc2c1c(=O)[nH]c(=O)n2Cc1ccccc1	ELG1 repair inh inconclusive
CCOc1ccc(C(=O)NCC(=O)NNC(=O)c2ccco2)cc1OCC	none (no result: KB-3-1 cytotox, KB-V1 MDR tox)
CN(CC(=O)Nc1cccc(F)c1)C(=O)c1cc([N+](=O)[O-])ccc1N1CCOCC1	none
CS(=O)(=O)N1CCN(c2nnc(-c3ccccc3)c3ccccc23)CC1	none
COc1ccc(CNC(=O)C2CCN(S(=O)(=O)c3ccc4c(ccn4C)c3)CC2)cc1	none (no result: MCF10A rereplic, SW480 rerep, ELG1 repair inh)
COC(=O)N1CCCCC1c1cc(C(=O)Nc2cccc3c2CCCC3)no1 (centres undefined)	none (no result: MCF10A rereplic, SW480 rerep, ELG1 repair inh)
COc1cc(OC)c(/C=C/c2ccncn2)c(OC)c1	KB-3-1 cytotox inconclusive (no result: MCF10A rereplic, SW480 rerep, ELG1 repair inh)
Cc1nc(SCc2ccc(Br)cc2)[nH]c(=O)c1C	MCF10A rereplic 7.3µM, ELG1 repair inh inconclusive
CCCCNC(=O)c1nc(-c2ccncc2)oc1-c1ccccc1	none (no result: MCF10A rereplic, SW480 rerep, ELG1 repair inh)
Cc1cccn2c(=O)c3cc(C(=O)NC(C)C)c(=N)n(Cc4ccncc4)c3nc12	MCF10A rereplic 16µM, SW480 rerep 21µM
O=C(C1CCN(S(=O)(=O)c2cccc3nsnc23)CC1)N1CC=C(c2ccccc2)CC1	MCF10A rereplic inconclusive, ELG1 repair inh 18µM
COC(=O)c1c(NC(=O)COc2ncnc3ccccc23)sc(C)c1C	KB-V1 MDR tox 15µM
CCC1CCCCN1CCN1C(=O)C2C(C(=O)Nc3ccc(OC)cc3)C3C=CC2(O3)C1C(=O)NC1CCCCC1 (centres undefined)	MCF10A rereplic 9.2µM, ELG1 repair inh inconclusive
CC(=O)c1c(N2CCOCC2)nc2ccc(Cl)cc2c1-c1ccccc1	MCF10A rereplic 14.6µM, ELG1 repair inh inconclusive
COc1cc(NC(=O)c2cccc3c2C(=O)N(C2CCCCC2)C3)cc(OC)c1OC	MCF10A rereplic inconclusive, ELG1 repair inh 4.6µM, KB-3-1 cytotox inconclusive, KB-V1 MDR tox inconclusive
Cc1ccc(NC(=O)Cc2nn(C)c(=O)c3ccccc23)cc1F	ELG1 repair inh inconclusive, KB-3-1 cytotox 7.31µM, KB-V1 MDR tox 2.06µM
Cn1c2ccccc2c(=O)c2ccc(C#Cc3ccc(N)cc3)cc21	MCF10A rereplic inconclusive, SW480 rerep 15µM
CCCCn1c(SCc2nc3ccccc3s2)nc2ccccc2c1=O	MCF10A rereplic inconclusive, KB-3-1 cytotox 23µM, KB-V1 MDR tox inconclusive
CCCn1c(=O)c(C(=O)NCCc2ccc(OC)c(OC)c2)c(O)c2ccccc21	MCF10A rereplic 1.03µM
O=C(Nc1nc(-c2ccc(Cl)cc2Cl)cs1)c1ccc(OCC2CCCO2)cc1 (centres undefined)	ELG1 repair inh inconclusive, KB-V1 MDR tox 9.2µM
COc1ccc(-c2nc3ccc(C(=O)NCC(OC)OC)cc3nc2-c2ccc(OC)cc2)cc1	MCF10A rereplic inconclusive, SW480 rerep inconclusive, ELG1 repair inh 16µM
CCC(=O)N(CCC(c1ccccc1)c1ccco1)Cc1cccs1 (centres undefined)	MCF10A rereplic 11.2µM, KB-V1 MDR tox inconclusive
CC(C(=O)NCc1ccccc1)N1Cc2ccccc2C1=O (centres undefined)	none (no result: MCF10A rereplic, SW480 rerep, ELG1 repair inh)
O=C(O)c1cc(N/N=C/c2ccncc2)ccc1Cl	none
COc1ccc(CC(=O)Nc2nncs2)cc1OC	SW480 rerep 8.2µM, ELG1 repair inh inconclusive
CCOCN(C(=O)Cn1c(COC)nc2ccccc21)c1c(C)cccc1CC	none
CCCCCC(=O)N1C[C@@H](O)[C@H](n2cc(C3CC3)nn2)C[C@@H]1c1ccc(C)cc1	none (no result: MCF10A rereplic, SW480 rerep, ELG1 repair inh)
CN(c1cccc(NC(=O)CN(c2cccc(Cl)c2)S(=O)(=O)c2ccc(Cl)cc2)c1)S(C)(=O)=O	KB-3-1 cytotox inconclusive, KB-V1 MDR tox 18µM (no result: SW480 rerep)
Cc1ccc2nc(-c3ccccc3)cc(C(=O)NNC(=O)c3csc(N4CCOCC4)n3)c2c1	ELG1 repair inh 6.5µM, KB-V1 MDR tox 21µM
C=CC(=O)Nc1cccc(Oc2ncnc3[nH]cc(-c4cnc5ccccc5c4)c23)c1	ELG1 repair inh 7.3µM
CCCCCCCCN1C(=O)[C@H](CC(=O)N2CCN(C(=O)OCC)CC2)C[C@@]2(C(=O)OC)CCCCC=C12	KB-V1 MDR tox inconclusive (no result: MCF10A rereplic, SW480 rerep, ELG1 repair inh)
CCOc1ccc(NC(=O)C2CCN(S(C)(=O)=O)CC2)cc1	MCF10A rereplic 0.92µM, SW480 rerep inconclusive, KB-V1 MDR tox inconclusive
